Compound activity (PubChem BioAssay)
EWS-Fli block: blocks EWS/Fli oncoprotein-driven transcription. inhibition, % at 12.6 µM. AID 651661. A673 NR0B1-luciferase reporter, viability-normalised. actives 0.67% (n = 350,000);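 active = mean inhibition of at least 50% after viability correction, with every replicate also passing that limit; inconclusive = mean reaches 50% but only one of two replicates passes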;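 note: firefly luciferase signal divided by Alamar Blue viability fluorescence both relative to DMSO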
PAX8 reporter: PAX8 transcriptional activity inhibition | RMG-I TPO-luciferase reporter, SteadyGlo, 24 h | inhibition, % at 12.6 µM | actives 1.2% (n = 360,000) | AID 652154;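 active = mean replicate inhibition at least 60% with every replicate also reaching 60%; inconclusive = only one of the two criteria is met; inactive = mean below 60% and not all replicates reaching 60%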;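 note: luciferase light reporting Pax8 driven TPO promoter activity; plate controls were median of neutral control wells for no effect and mitoxantrone controls for full effect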
Peg3 prom inh: reduces Peg3 promoter-driven luciferase expression in HeLa | HeLa PEG-Prom luciferase reporter, luminescence, overnight | inhibition, % at 20 µM | actives 1.7% (n = 360,000) | AID 588405;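 active = inhibition of at least 50% at 20 µM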
Shn3 inh set2: reduces Shn3 3'UTR luciferase signal in osteoblasts; Clone20 osteoblast Shn3 3'UTR firefly luciferase, 24 h; inhibition, % at 12.5 µM; actives 0.52% (n = 360,000); AID 588674;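 active = mean inhibition of at least 75% with every replicate also reaching 75%; inconclusive = mean inhibition at least 75% but some replicate below; inactive = mean inhibition below 75%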;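 note: 0% = median of neutral control wells and 100% = pilot-screen positive control compound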
MITF TRPM1 inh: MITF TRPM1 promoter inhibition in SK-MEL-5 cells | SK-MEL-5 TRPM1 promoter luciferase, 24 h | inhibition, % at 12.5 µM | actives 0.83% (n = 330,000);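 active = mean inhibition across replicates of 60% or more, whatever share of single replicates reaches that level; inconclusive = some that reach 60%, reason not given; inactive = mean inhibition across replicates below 60%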
ABHD5 PLIN5 PPI: inhibitors of human ABHD5-perilipin-5 interaction. Q00G26+Q8WTS1. Split G. princeps luciferase complementation, luminescence, 4 h. inhibition, % at 4 µM. actives 0.78% (n = 360,000);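 active = inhibition above the mean inhibition across every tested compound plus 3 SD, cut at about 22% in these data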;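 note: 0% = DMSO only wells and the 100% control is not disclosed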
Target sequence (Q00G26 whole entry, looked up): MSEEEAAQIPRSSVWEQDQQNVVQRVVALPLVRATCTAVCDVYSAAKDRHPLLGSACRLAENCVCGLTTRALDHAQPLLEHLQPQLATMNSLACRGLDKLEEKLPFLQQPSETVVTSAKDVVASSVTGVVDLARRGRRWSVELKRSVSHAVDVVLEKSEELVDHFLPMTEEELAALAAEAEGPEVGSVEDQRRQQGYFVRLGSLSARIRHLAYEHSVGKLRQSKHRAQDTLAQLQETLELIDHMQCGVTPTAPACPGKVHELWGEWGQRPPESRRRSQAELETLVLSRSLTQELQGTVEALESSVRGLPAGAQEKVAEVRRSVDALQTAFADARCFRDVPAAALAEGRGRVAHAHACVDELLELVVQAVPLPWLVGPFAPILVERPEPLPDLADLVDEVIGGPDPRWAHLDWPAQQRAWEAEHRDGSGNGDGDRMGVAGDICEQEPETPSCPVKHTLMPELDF
Target sequence (Q8WTS1 whole entry, looked up): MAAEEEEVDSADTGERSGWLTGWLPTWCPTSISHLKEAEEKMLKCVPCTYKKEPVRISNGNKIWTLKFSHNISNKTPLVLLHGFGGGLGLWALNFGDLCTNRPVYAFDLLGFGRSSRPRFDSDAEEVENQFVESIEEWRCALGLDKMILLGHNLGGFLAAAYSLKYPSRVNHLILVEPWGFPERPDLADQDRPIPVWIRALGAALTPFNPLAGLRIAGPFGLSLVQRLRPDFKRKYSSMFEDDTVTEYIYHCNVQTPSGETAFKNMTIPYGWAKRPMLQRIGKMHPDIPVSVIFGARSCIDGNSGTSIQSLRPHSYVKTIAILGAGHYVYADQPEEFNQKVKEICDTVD
* = called active by the depositor; ? = inconclusive; . = no result shown. Rows were chosen to be rich in hits. Some 3% of all compounds tested hit in one or more screens of this group.

SMILES	EWS-Fli block	PAX8 reporter	Peg3 prom inh	Shn3 inh set2	MITF TRPM1 inh	ABHD5 PLIN5 PPI
C#C[C@]1(O)CC[C@H]2[C@@H]3CCC4=Cc5nc6nc7ccccc7n6cc5C[C@]4(C)[C@H]3CC[C@@]21C	32	50	66*	13	-3	-6
O=C(O)[C@@H]1[C@@H](CO)[C@@H]2Cn3c(ccc(-c4cncnc4)c3=O)[C@H]1N2C(=O)NC1CCCC1	14	-10	.	.	.	.
COC(=O)[C@@H]1[C@@H](CO)[C@@H]2Cn3c(ccc(-c4ccc(F)cc4)c3=O)[C@H]1N2Cc1ccccc1	-6	-15	.	.	.	.
COc1ccc(-c2nc3ccccc3c(=O)n2-c2ccc(OC)cc2)cc1	12	1	5	-11	-5	2
O=C(Cc1ccncc1)N1CCCCN2[C@@H](CO)[C@@H](c3ccc(C#Cc4ccccc4F)cc3)[C@@H]2C1	-10	-4	.	.	.	.
O=C(Cc1ccccn1)N1CCCCN2[C@H](C1)[C@@H](c1ccc(-c3ccccc3F)cc1)[C@@H]2CO	13	-19	.	.	.	.
C=C1C(=O)O[C@@H]2C[C@@H](C)[C@@H]3C4OC4C(=O)[C@@]3(C)[C@@H](O)[C@H]12 (stereo not given in full)	73*	104*	96*	79	101*	48*
CC=Cc1ccc2n(c1=O)C[C@H]1[C@H](CO)[C@@H](C(=O)OC)[C@@H]2N1C(=O)CC1CC1 (mixture of isomers)	-1	-1	.	.	.	.
COC(=O)C1=C(c2ccc(OCc3ccccc3)cc2)C[C@@H]2CC[C@H]1N2C(=O)NCc1ccc([N+](=O)[O-])cc1	10	68*	18	15	14	-9
CCc1ccc(N2C(=O)NC(=O)C(CCc3ccncc3)(CCc3ccncc3)C2=O)cc1	.	15	9	1	-8	-3
NC(Cc1ccc(F)cc1)c1csc(Nc2ncccn2)n1 (stereo not given)	-9	74*	-12	15	.	5
COC(=O)C1=C(c2ccc3ccccc3c2)C[C@@H]2CC[C@H]1N2C(=O)NC1CC1	6	1	2	9	4	3
C/C=C/c1ccc(C2[C@@H]3CN(C(=O)c4cnccn4)C[C@H]2N3)cc1 (stereo not given in full)	15	9	.	.	.	.
CCOC(=O)C(O)(c1ccc(N(C)C(=O)COc2ccccc2)cc1)C(F)(F)F (stereo not given)	.	6	9	-6	-3	-2
COC(=O)[C@H]1[C@H](CO)[C@H]2Cn3c(ccc(-c4cccc(OC)c4)c3=O)[C@@H]1N2C(=O)c1cnccn1	-2	-9	.	.	.	.
O=C1CNC[C@H]2[C@@H](c3ccc(Br)cc3)[C@@H](CO)N12	-11	-7	.	.	.	.
CC1Oc2cc3c(-c4c(O)cc(O)c5c(O)c6c(cc45)OC(C)C(C)C6=O)c(O)cc(O)c3c(O)c2C(=O)C1C (stereo not given)	.	.	70*	88*	82*	3
COC(=O)[C@H]1[C@H](CO)[C@H]2Cn3c(cccc3=O)[C@@H]1N2CCc1ccccc1	9	.	.	.	.	.
Cc1ccc(N2C(=O)NC(=O)/C(=C\C=C\c3ccco3)C2=O)cc1C	72*	31	76*	?	90*	15
CC(=O)C1CCC2C3CCC4CC(O)CCC4(C)C3CCC12C (stereo not given)	0	1	10	8	-1	-1
O=C1C(=O)c2ccccc2-c2ccccc21	82*	?	101*	117*	110*	13
COc1ccc(Cn2c(N)c(C(=O)NCc3ccco3)c3nc4ccccc4nc32)cc1OC	.	.	32	11	15	5
COc1ccc2c(c1)C(NC(C)=O)CCc1cc(OC)c(OC)c(OC)c1-2 (stereo not given)	55*	84*	-20	10	46	-4
Clc1ccc2c(c1)C(OC1CN3CCC1CC3)c1ccccc1CS2 (stereo not given)	18	49	97*	22	45	21
COc1ccc2c(c1OC)CN1CCc3cc4c(cc3[C@H]1C2)OCO4	.	.	-29	19	-10	2
SMILES	EWS-Fli block	PAX8 reporter	Peg3 prom inh	Shn3 inh set2	MITF TRPM1 inh	ABHD5 PLIN5 PPI
CCOc1ccc(-c2cc(C)[n+](CCN3CCOCC3)c(-c3ccc(OCC)cc3)c2)cc1	7	98*	4	-27	43	12
CNC(=O)Oc1ccc(-c2cn3cc(C)ccc3n2)cc1	70*	40	37	49	20	10
Oc1ccc(O)c2c1C1(Cl)C(Cl)=C(Cl)C2(Cl)C1(Cl)Cl	-12	10	61*	27	-2	-13
O=C1NC(=O)N(c2ccc3c(c2)OCO3)C(=O)/C1=C/c1ccc(N2CCCC2)o1	-7	11	6	-26	-3	8
COc1ccc(C#Cc2ccc([C@@H]3[C@H](CO)N4CCCCN(C(=O)Cc5ccncc5)C[C@@H]34)cc2)cc1	.	-29	.	.	.	.
COC(=O)c1cn(Cc2ccc(F)cc2)c2ccccc12	1	-2	4	-24	.	7
COC(=O)C1=C(c2cccc(OCc3ccccc3)c2)C[C@@H]2CC[C@H]1N2C(=O)NCc1cc(C)oc1C(F)(F)F	5	63*	23	14	9	3
COc1cc2c(c(OC)c1OC)-c1ccc(O)c(=O)cc1C(NC(C)=O)CC2 (stereo not given)	59*	85*	-34	-8	51	-4
CN1C(=O)NC(=O)/C(=C\C=C\c2ccccc2[N+](=O)[O-])C1=O	67*	10	.	.	.	.
CNc1ccc2nc3ccccc3[n+](C)c2c1	-13	65*	39	36	72*	-20
O=C(O)[C@@H]1[C@@H](CO)[C@@H]2Cn3c(ccc(-c4ccccc4)c3=O)[C@H]1N2C(=O)C1CCCCC1	2	-12	.	.	.	.
COC1CC2C=C(C)C=CC=CC(=O)NC(c3ccccc3)CC=CCCC(O)CC(=O)C2=C1O (stereo not given)	55*	116*	98*	98*	.	22*
Cc1ccc(OC(=O)N(C)C[C@H]2OCc3ccccc3-c3c(n(C)c4ccccc34)C(=O)N([C@@H](C)CO)C[C@@H]2C)cc1	-3	43	.	.	.	.
CC(N)C(=O)NC1C2C(=C(O)CC(O)C2O)C(=O)OC1(C)C(Cl)Cl (stereo not given)	?	121*	96*	96*	66*	3
COC(=O)[C@@H]1[C@@H](CO)[C@@H]2Cn3c(ccc(-c4cccc(OC)c4)c3=O)[C@H]1N2CC1CC1	7	.	.	.	.	.
CCN1C(=O)NC(=O)/C(=C\c2cn(CC(=O)N3CCCCC3C)c3ccccc23)C1=O (stereo not given)	.	.	9	8	11	0
CC[C@H](C)[C@@H]1NC(=O)CNC(=O)c2csc(n2)[C@H](C(C)(C)O)OC(=O)C(C)(C)[C@H](CCCC(C)(Cl)Cl)OC(=O)c2csc1n2	2	102*	65*	56	.	7
O=C1NC(=O)C(CCc2ccncc2)(Cc2cccc(Cl)c2Cl)C(=O)N1c1ccc(Br)cc1 (stereo not given)	.	31	57*	-12	12	7
